From PubChem BioAssay
HIF-2a inh = HIF-2a reporter inhibitors, primary screen, luminescence, 786-0 RCC cells; inhibition, % at 18.8 µM; 360,000 compounds, 0.72% hits; 786-0 RCC cells HIF-2a reporter, luciferase luminescence, overnight;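 active = inhibition of the luminescence signal of 40% or more relative to plate controls, in a single-dose primary screen at 18.75 µM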
CF NFkB block = inhibitors of PAF-induced NF-kB signaling, primary screen, cell-based, GFP fluorescence, uHTS | KKLEB NF-kB-GFP reporter, GFP fluorescence overnight | inhibition, % at 5 µM | 360,000 compounds, 0.86% hits | AID 588850, 2011;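 active = at least 50% inhibition at 5 µM, scaled per plate between neutral and stimulator controls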;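 also: PAF is a Pseudomonas aeruginosa culture filtrate used as stimulus; plate controls were PAF-stimulated DMSO wells for no effect and unstimulated DMSO wells for full effect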
KKLEB tox = cytotoxicity in KKLEB CF airway cells, primary screen, cytotoxicity control for CF NF-kB inhibitor project, cell-based, uHTS, fluorescence assay plates; KKLEB CF airway cells viability, ATPlite luminescence, overnight; active compounds read low; cells stimulated with P. aeruginosa culture filtrate; activity change (cytotoxicity), % at 5 µM; 360,000 compounds, 0.36% hits; AID 602141, 2011;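 active = corrected activity change at or below -50% at 5 µM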
TROY signal inh = inhibitors of TROY-driven NF-kB signaling, primary screen, Q293 LMP1-TROYcd cells, NF-kB luciferase, uHTS. Q293 LMP1-TROYcd NF-kB luciferase reporter, 4 h. AID 1347056, 2019. inhibition, % at 10 µM. 360,000 compounds, 0.98% hits;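 active = compounds whose plate-normalised and pattern-corrected inhibition of the luciferase reporter signal at the single screening dose is 50% or more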
Peg3 promoter = Peg3 promoter-driven luciferase inhibitors, primary screen, cell-based, HeLa, luciferase luminescence. HeLa PEG-Prom luciferase reporter, overnight. inhibition, % at 20 µM. 360,000 compounds, 1.7% hits;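 active = inhibition of at least 50% at 20 µM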
TWEAK Fn14 block = inhibitors of TWEAK-Fn14 signaling, primary screen, luciferase reporter cells, uHTS; TWEAK-stimulated Fn14 reporter cells, luciferase luminescence, 8 h; inhibition, % at 10 µM; 360,000 compounds, 2% hits; in the data active = inhibition above about 50%
Active calls of the source: *. Rows were chosen to be rich in hits. Some 4% of all compounds tested hit in one or more screens of this group.

What do the screens show for `CCCNC(=O)N1CCN(S(=O)(=O)c2ccc3c(c2)OCCO3)CC1`?
HIF-2a inh: 6; CF NFkB block: 4; KKLEB tox: -3; TROY signal inh: 10; Peg3 promoter: 12; TWEAK Fn14 block: 11

How did CCN1C/C(=C\c2cccc([N+](=O)[O-])c2)C(=O)/C(=C/c2cccc([N+](=O)[O-])c2)C1 do in these assays?
HIF-2a inh: 97*; CF NFkB block: 94*; KKLEB tox: -57*; TROY signal inh: 2; Peg3 promoter: 105*; TWEAK Fn14 block: 93*

Results for O=C(Cn1[nH]c(=O)c2ccccc2c1=O)Nc1cccc(S(=O)(=O)N2CCCCCC2)c1 ?
HIF-2a inh: 14; CF NFkB block: 0; KKLEB tox: 4; TROY signal inh: 25; Peg3 promoter: 22; TWEAK Fn14 block: 51*

Results for Cc1nn(-c2ccc(F)cc2)c2sc(C(=O)OCC(=O)N3CCC(C)CC3)cc12 ?
HIF-2a inh: 13; CF NFkB block: -23; KKLEB tox: -3; TROY signal inh: -7; Peg3 promoter: 22; TWEAK Fn14 block: -15

What do the screens show for `COc1ccc(N=Nc2cc(C)ccc2O)cc1`?
HIF-2a inh: -304; CF NFkB block: -6; KKLEB tox: -20; TROY signal inh: -18; Peg3 promoter: -276; TWEAK Fn14 block: 23

Results for CC(=O)c1ccc(NC(=O)CN2CCOCC2)cc1 ?
HIF-2a inh: 1; CF NFkB block: -11; KKLEB tox: 7; TROY signal inh: -3; Peg3 promoter: -11; TWEAK Fn14 block: 110*

What do the screens show for `O=C(Cc1ccccn1)c1ccccc1`?
HIF-2a inh: -39; CF NFkB block: 0; KKLEB tox: 5; TROY signal inh: 3; Peg3 promoter: -38; TWEAK Fn14 block: 7

How did CCCNC(=O)c1cc(C2CCCN(C(=O)c3ccccc3)C2)on1 (configuration not stated) do in these assays?
HIF-2a inh: -29; CF NFkB block: 12; KKLEB tox: -8; TROY signal inh: -1; Peg3 promoter: -1; TWEAK Fn14 block: 8

What do the screens show for `CC(NC(=O)C1=CC=CN2CCS(=O)(=O)N=C12)c1ccc(Cl)cc1Cl` (configuration not stated)?
HIF-2a inh: 7; CF NFkB block: 6; KKLEB tox: 0; TROY signal inh: -6; Peg3 promoter: -4; TWEAK Fn14 block: 0

Results for COc1ccc(NC(=O)CCNS(=O)(=O)c2cccc3nsnc23)c(OC)c1 ?
HIF-2a inh: 7; CF NFkB block: 10; KKLEB tox: -5; TROY signal inh: -22; Peg3 promoter: -1; TWEAK Fn14 block: -3

What do the screens show for `Cn1c(=O)c2c(nc(NCCNC(=O)c3ccco3)n2Cc2ccccc2)n(C)c1=O`?
HIF-2a inh: 13; CF NFkB block: -11; KKLEB tox: -1; TROY signal inh: -14; Peg3 promoter: 18; TWEAK Fn14 block: 98*

Results for O=C(CCN1C(=O)/C(=C\c2ccccc2Cl)SC1=S)N1CCN(c2ccccc2)CC1 ?
HIF-2a inh: 60*; CF NFkB block: 4; KKLEB tox: 8; TROY signal inh: -30; Peg3 promoter: 100*; TWEAK Fn14 block: 39

What do the screens show for `Nc1ccccc1SC(CC(=O)c1ccccc1)c1ccc([N+](=O)[O-])cc1` (configuration not stated)?
HIF-2a inh: -156; CF NFkB block: -2; KKLEB tox: 14; TROY signal inh: -25; Peg3 promoter: 25; TWEAK Fn14 block: 11

How did O=C(Nc1nc2ccccc2[nH]1)c1ccccc1 do in these assays?
HIF-2a inh: -28; CF NFkB block: -15; KKLEB tox: 4; TROY signal inh: 40; Peg3 promoter: -30; TWEAK Fn14 block: 79*

How did CC1(c2cccc(Br)c2)NC(=O)N(CC(=O)N2CCc3ccccc32)C1=O (configuration not stated) do in these assays?
HIF-2a inh: 18; CF NFkB block: 8; KKLEB tox: 6; TROY signal inh: 1; Peg3 promoter: 26; TWEAK Fn14 block: -1

How did Cc1nn(-c2ccccc2)c(C)c1/C=N/NC(=O)CSc1nc2ccccc2c(=O)n1-c1ccc(Br)cc1 do in these assays?
HIF-2a inh: 11; CF NFkB block: 21; KKLEB tox: -20; TROY signal inh: -11; Peg3 promoter: 58*; TWEAK Fn14 block: -64

What do the screens show for `Cc1ccc(C(=O)c2cc([N+](=O)[O-])ccc2N2CCOCC2)cc1`?
HIF-2a inh: 7; CF NFkB block: 30; KKLEB tox: -18; TROY signal inh: 16; Peg3 promoter: 52*; TWEAK Fn14 block: 10

How did O=C1NC[C@H](CCCCN2C[C@H](Cc3ccc(O)cc3)N(CCc3ccc(O)cc3)C(=O)C2=O)N(CCc2ccccc2)C1=O do in these assays?
HIF-2a inh: 0; TROY signal inh: 1; TWEAK Fn14 block: -4

How did CCOC(=O)c1oc2ccc(Br)cc2c1COC(=O)C1=COCCO1 do in these assays?
HIF-2a inh: -103; CF NFkB block: 21; KKLEB tox: -22; TROY signal inh: -17; Peg3 promoter: -54; TWEAK Fn14 block: -11

What do the screens show for `O=C(COc1ccccc1)Nc1cccc(-c2nn[nH]n2)c1`?
HIF-2a inh: 7; CF NFkB block: -17; KKLEB tox: 12; TROY signal inh: -26; Peg3 promoter: 25; TWEAK Fn14 block: -7

Results for CCOc1ccc(S(=O)(=O)N2CCN(C(=O)c3cc([N+](=O)[O-])ccc3N3CCOCC3)CC2)cc1 ?
HIF-2a inh: 5; CF NFkB block: -11; KKLEB tox: 0; TROY signal inh: 8; Peg3 promoter: 3; TWEAK Fn14 block: -2

What do the screens show for `Cc1cc(/C=C2/C(=O)NN(c3ccccc3)C2=O)c(C)n1-c1cccc(O)c1`?
HIF-2a inh: -40; CF NFkB block: 6; KKLEB tox: -15; TROY signal inh: 81*; Peg3 promoter: -98; TWEAK Fn14 block: 92*

What do the screens show for `COC(=O)c1sc(-c2ccc(C(C)(C)C)cc2)cc1NC(=O)c1ccccc1C(=O)O`?
HIF-2a inh: -130; CF NFkB block: -5; KKLEB tox: 0; TROY signal inh: 52*; Peg3 promoter: -52; TWEAK Fn14 block: -8

What do the screens show for `COC(=O)c1cccc(CSc2nc(-c3ccccc3)c(C#N)c(=O)[nH]2)c1`?
HIF-2a inh: 20; CF NFkB block: -11; KKLEB tox: 14; TROY signal inh: 31; Peg3 promoter: 9; TWEAK Fn14 block: 14

Results for OC[C@H]1O[C@@H](c2nc3ccc(-c4nc(-c5ccc(Br)cc5)no4)cc3[nH]2)C[C@@H]1O ?
HIF-2a inh: -296; CF NFkB block: -38; KKLEB tox: 14; TROY signal inh: 46; Peg3 promoter: -182; TWEAK Fn14 block: 63*

What do the screens show for `O=C(O)CN1C(=O)/C(=C\c2cc([N+](=O)[O-])ccc2OCc2ccccc2Cl)SC1=S`?
HIF-2a inh: 1; CF NFkB block: 11; KKLEB tox: 2; TROY signal inh: 5; Peg3 promoter: -3; TWEAK Fn14 block: 16
